In PubChem BioAssay (NCI):
About 79,000 compounds went through this panel and 15% of them were active in at least one assay; those are over-represented in the sample as a whole. The source made the active and inactive calls. No stated cut-off is given here; in the data, active means growth inhibition above about 70%; inactive means the rest.

Tests used:
[1] = NCI Yeast Anticancer Drug Screen. Data for the mlh1 strain (AID 171);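 further: 0% = growth of vehicle-treated control cultures of the same strain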; conditions: S. cerevisiae mlh1 strain growth inhibition, active compounds read high
Outline: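 Here the genetically defined yeast mutant is grown with each compound, and the extent to which its growth falls below that of vehicle-exposed cells is reported.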

[2] = NCI Yeast Anticancer Drug Screen. Data for the sgs1 strain (AID 173);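 further: 0% = growth of vehicle-only control cultures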; conditions: S. cerevisiae sgs1 mutant, active compounds read high
Outline: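 Relative growth inhibition, referenced to vehicle, was determined in a yeast strain with a defined alteration affecting DNA damage repair or cell cycle control after compound exposure.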

[3] = NCI Yeast Anticancer Drug Screen. Data for the mlh1 rad18 strain (AID 175); conditions: S. cerevisiae mlh1 rad18 strain growth inhibition, active compounds read high
Outline: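 In this whole-cell yeast screen, a strain with altered DNA damage repair is challenged with compound, and its growth is measured against matched vehicle-treated controls.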

[4] = NCI Yeast Anticancer Drug Screen. Data for the rad18 strain (AID 177); conditions: S. cerevisiae rad18 mutant growth inhibition, active compounds read high
Outline: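 Screen uses a yeast strain with a defined lesion in DNA damage repair; compound effect is read as loss of growth compared to untreated vehicle cultures.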

[5] = NCI Yeast Anticancer Drug Screen. Data for the rad52 strain (AID 147);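 further: 0% = growth of vehicle-treated control cultures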; conditions: S. cerevisiae rad52 mutant growth inhibition, active compounds read high
Outline: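 Measured: yeast growth inhibition. System: strain with a defined DNA damage repair alteration. Reference: vehicle-treated control cultures.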

[6] = NCI Yeast Anticancer Drug Screen. Data for the wt1 strain (AID 149);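 further: 0% = growth of vehicle-treated wt1 cultures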; conditions: S. cerevisiae wt1 strain (SPY 50644) growth inhibition, active compounds read high
Outline: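 Using yeast strain wt1, compound-induced growth inhibition was determined against vehicle-treated cultures.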

[7] = NCI Yeast Anticancer Drug Screen. Data for the rad50EPP+ strain (AID 151);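 further: 0% = growth of vehicle-treated control cultures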; conditions: S. cerevisiae rad50 mutant strain, active compounds read high
Outline: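 One strain with a rad50 alteration (rad50EPP+) was compound-treated, its growth then compared to that of vehicle controls.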

[8] = NCI Yeast Anticancer Drug Screen. Data for the rad50 strain (AID 155);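 further: 0% = growth of vehicle-only cultures of the same strain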; conditions: S. cerevisiae rad50 strain growth inhibition, active compounds read high
Outline: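 Relative growth inhibition (compound vs vehicle) was measured in yeast with a defined repair-gene alteration.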

[9] = NCI Yeast Anticancer Drug Screen. Data for the mec2-1 strain (AID 157); conditions: S. cerevisiae mec2-1 strain, active compounds read high
Outline: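 Test agents were screened against the mec2-1 yeast strain, with defined DNA repair or cell cycle alteration. Growth was scored as inhibition against vehicle-only controls.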

[10] = NCI Yeast Anticancer Drug Screen. Data for the rad14 strain (AID 159);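 further: 0% = growth of vehicle-treated control cultures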; conditions: S. cerevisiae rad14 strain growth inhibition, active compounds read high
Outline: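 Screen for anticancer potential: a yeast strain altered in DNA damage repair is grown with compound, and reduced growth is quantified against vehicle controls.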

[11] = NCI Yeast Anticancer Drug Screen. Data for the sgs1 mgt1 strain (AID 161);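 further: 0% = growth of cultures given vehicle only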; conditions: S. cerevisiae sgs1 mgt1 strain, active compounds read high
Outline: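 Mutant yeast exposed to compound; growth scored against vehicle-only wells.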

[12] = NCI Yeast Anticancer Drug Screen. Data for the CLN2oe strain (AID 163);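 further: 0% = growth of vehicle-only control cultures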; conditions: S. cerevisiae CLN2oe strain, active compounds read high
Outline: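 Here, growth inhibition in a cell-cycle-altered yeast strain after compound exposure was quantified against vehicle control growth.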

[13] = NCI Yeast Anticancer Drug Screen. Data for the cln2 rad14 strain (AID 165);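 further: 0% = growth equal to vehicle treated cultures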; conditions: S. cerevisiae cln2 rad14 strain, active compounds read high
Outline: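 Growth of compound-exposed yeast (cln2 rad14 genotype) measured and expressed as inhibition relative to vehicle.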

[14] = NCI Yeast Anticancer Drug Screen. Data for the bub3 strain (AID 167); conditions: S. cerevisiae bub3 mutant strain, active compounds read high
Outline: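 Screening used yeast with an engineered genetic alteration affecting cell cycle control. Compound-exposed cultures were compared with vehicle cultures, and reduced growth was taken as inhibition.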

[15] = NCI Yeast Anticancer Drug Screen. Data for the wt2 strain (AID 169);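 further: 0% = growth of vehicle-treated yeast cultures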; conditions: S. cerevisiae wt2 strain growth inhibition, active compounds read high
Outline: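 Genetically defined yeast strains from a DNA-repair/cell-cycle panel were used. Compound-exposed yeast growth was measured, and the inhibition was calculated relative to vehicle treatment.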

[16] = at 5.0 µM (retest, dose inferred, filed as 0.5)
[17] = at 50.0 µM (retest, dose inferred, filed as 5.0)

Measured: growth inhibition

CC1OC(OC2CCCc3c(O)c4c(c(O)c32)C(=O)c2ccccc2C4=O)CC(N)C1O (centres undefined)
inactive: [1]; at 1.2 µM -11% | [1]; at 3.7 µM -6% | [1]; at 11.0 µM 16% | [2]; at 1.2 µM -12% | [2]; at 3.7 µM -7% | [2]; at 11.0 µM 34% | [3]; [16] 12% | [3]; at 50.0 µM 66.2% | [4]; at 1.2 µM -8% | [4]; at 3.7 µM 0% | [4]; at 11.0 µM 8%
active: [1]; at 33.0 µM 94% | [1]; at 100.0 µM 99% | [2]; at 33.0 µM 97% | [2]; at 100.0 µM 99% | [3]; [17] 99% | [4]; at 33.0 µM 90% | [4]; at 100.0 µM 99%

CN=C(N)N/N=C(\C)c1ccc2oc3ccc(/C(C)=N/NC(N)=NC)cc3c2c1
active: [5]; at 11.0 µM 88% | [5]; at 33.0 µM 98% | [5]; at 100.0 µM 98% | [6]; at 33.0 µM 98% | [6]; at 100.0 µM 98% | [7]; at 11.0 µM 70% | [7]; at 33.0 µM 96% | [7]; at 100.0 µM 98% | [8]; [16] 81% | [8]; at 11.0 µM 92% | [8]; at 33.0 µM 98% | [8]; [17] 98% | [8]; at 50.0 µM 90% | [8]; at 100.0 µM 98% | [9]; at 33.0 µM 98% | [9]; [17] 99% | [9]; at 50.0 µM 93.6% | [9]; at 100.0 µM 98% | [10]; at 33.0 µM 98% | [10]; at 100.0 µM 98% | [11]; [17] 99% | [11]; at 50.0 µM 90.4% | [12]; at 33.0 µM 97% | [12]; at 100.0 µM 98% | [13]; [17] 98% | [13]; at 50.0 µM 91.8% | [14]; at 33.0 µM 97% | [14]; [17] 99% | [14]; at 50.0 µM 89.2% | [14]; at 100.0 µM 98% | [15]; at 11.0 µM 95% | [15]; at 33.0 µM 98% | [15]; at 100.0 µM 98% | [1]; at 33.0 µM 98% | [1]; at 100.0 µM 98% | [2]; at 33.0 µM 98% | [2]; at 100.0 µM 98% | [3]; [17] 98% | [3]; at 50.0 µM 87.5% | [4]; at 11.0 µM 70% | [4]; at 33.0 µM 98% | [4]; at 100.0 µM 98%
inactive: [5]; at 1.2 µM 11% | [5]; at 3.7 µM 28% | [6]; at 1.2 µM -8% | [6]; at 3.7 µM -21% | [6]; at 11.0 µM 11% | [7]; at 1.2 µM -17% | [7]; at 3.7 µM 23% | [8]; at 1.2 µM 34% | [8]; at 3.7 µM 64% | [9]; at 1.2 µM -11% | [9]; at 3.7 µM -9% | [9]; [16] 15% | [9]; at 11.0 µM 15% | [10]; at 1.2 µM 4% | [10]; at 3.7 µM -18% | [10]; at 11.0 µM 43% | [11]; [16] 56% | [12]; at 1.2 µM -66% | [12]; at 3.7 µM -74% | [12]; at 11.0 µM 20% | [13]; [16] 13% | [14]; at 1.2 µM -14% | [14]; at 3.7 µM -24% | [14]; [16] 37% | [14]; at 11.0 µM 2% | [15]; at 1.2 µM -4% | [15]; at 3.7 µM 2% | [1]; at 1.2 µM -23% | [1]; at 3.7 µM -24% | [1]; at 11.0 µM 35% | [2]; at 1.2 µM -21% | [2]; at 3.7 µM -14% | [2]; at 11.0 µM 37% | [3]; [16] 54% | [4]; at 1.2 µM -13% | [4]; at 3.7 µM -13%

CCN(CC)N=Nc1c(C(N)=O)n[nH]c1C
inactive: [5]; at 1.2 µM 0% | [5]; at 3.7 µM -3% | [5]; at 11.0 µM 8% | [5]; at 33.0 µM 47% | [6]; at 1.2 µM -6% | [6]; at 3.7 µM -5% | [6]; at 11.0 µM -7% | [6]; at 33.0 µM -5% | [6]; at 100.0 µM 0% | [7]; at 1.2 µM -2% | [7]; at 3.7 µM 3% | [7]; at 11.0 µM 5% | [7]; at 33.0 µM 31% | [8]; at 1.2 µM -10% | [8]; at 3.7 µM -8% | [8]; [16] -138% | [8]; at 11.0 µM 9% | [8]; at 33.0 µM 54% | [8]; [17] 56% | [9]; at 1.2 µM 2% | [9]; at 3.7 µM 1% | [9]; [16] -46% | [9]; at 11.0 µM 8% | [9]; at 33.0 µM 2% | [9]; [17] -40% | [9]; at 50.0 µM 15.8% | [9]; at 100.0 µM 27% | [10]; at 1.2 µM -2% | [10]; at 3.7 µM 1% | [10]; at 11.0 µM 0% | [10]; at 33.0 µM 3% | [10]; at 100.0 µM 23% | [11]; [16] -62% | [11]; [17] -35% | [11]; at 50.0 µM -0.05% | [12]; at 1.2 µM -5% | [12]; at 3.7 µM 1% | [12]; at 11.0 µM 0% | [12]; at 33.0 µM 0% | [12]; at 100.0 µM 4% | [13]; [16] -55% | [13]; [17] -63% | [13]; at 50.0 µM -29.2% | [14]; at 1.2 µM -15% | [14]; at 3.7 µM -12% | [14]; [16] -65% | [14]; at 11.0 µM -9% | [14]; at 33.0 µM -9% | [14]; [17] -84% | [14]; at 50.0 µM -22.8% | [14]; at 100.0 µM -2% | [15]; at 1.2 µM -1% | [15]; at 3.7 µM 0% | [15]; at 11.0 µM -1% | [15]; at 33.0 µM -1% | [15]; at 100.0 µM 2% | [1]; at 1.2 µM 6% | [1]; at 3.7 µM -6% | [1]; at 11.0 µM -5% | [1]; at 33.0 µM -2% | [1]; at 100.0 µM -3% | [2]; at 1.2 µM -1% | [2]; at 3.7 µM -1% | [2]; at 11.0 µM -2% | [2]; at 33.0 µM 9% | [2]; at 100.0 µM 43% | [3]; [16] -124% | [3]; [17] -75% | [3]; at 50.0 µM 40.4% | [4]; at 1.2 µM -2% | [4]; at 3.7 µM 0% | [4]; at 11.0 µM 6% | [4]; at 33.0 µM 23%
active: [5]; at 100.0 µM 93% | [7]; at 100.0 µM 80% | [8]; at 50.0 µM 85.3% | [8]; at 100.0 µM 92% | [4]; at 100.0 µM 83%
